This note sets out measurements from ChEMBL document CHEMBL3988442, “University of Dundee, Small-Polar-MMV Screening Library” (2021).

The species entered for the first test is Homo sapiens. Kind of test: To identify inhibition of the IFN signalling (Jak-Stat) pathway via expression of an eGFP reporter gene under the control of an IFN-stimulated response element (ISRE) containing MxA promoter. It counts as functional. Also noted: scale not given: direction of the effect not stated beside the values. To be noted: 30 µM.
For `COc1cccc(CN2CCCC(Nc3cccc(F)c3)C2)c1O` (stereo not given), the Percent Effect came to 0.464%.
Same read-out and setting: the figure for `CS(=O)(=O)Cc1ccc(CNC(=O)c2cccnc2O)cc1` is 17.9%.
Regarding `N#Cc1ccnc(N2CCN(CC(O)c3cccc(F)c3)CC2)c1` (stereo not given), the Percent Effect is -1.26%.
On the same count and under the same terms, the figure for `CN1C(=O)C[C@@H]2[C@@H]1CCN2S(=O)(=O)Cc1ccccc1` is 1.27%.
Same read-out and setting: the figure for `Cn1ncc2c1C(COCC1CC1)CN(Cc1ccc(F)cc1)C2` (stereo not given) is 23.2%; for `CCC1=N[C@@]2(CC[C@@H]3CN(C(=O)NCC(C)C)C[C@@H]32)C(=O)N1CC(C)C` it is 2.46%; for `CC(O)CN1CCN(C(=O)c2cnn(-c3ccccc3F)c2)CC1` (stereo not given) it is 10.4%.
Same read-out and setting: the figure for `O=C(CCc1nccs1)N1CCN(c2ccc(Br)cn2)CC1` is 31.4%; for `Cc1cc(CN2CC[C@H]3C(=O)N(c4ccccc4)CCO[C@H]3C2)no1` it is 19.1%.
With `Cn1cc(-c2csc(N3CCN(C(=O)OC(C)(C)C)CC3)n2)cn1`, the Percent Effect was determined as 57.3%.
Same read-out and setting: the figure for `Cc1noc(C(C)C)c1C(=O)NCc1cccc(N(C)C)c1` is 33%; for `Cc1ccc(N2CCCc3sc(C(=O)NCc4cccnc4)nc32)nn1` it is -8.08%.
Take `Cc1nc2ccccc2nc1CN1CCCC1Cn1cncn1` (stereo not given): the Percent Effect turned out to be 13.1%.
On the same count and under the same terms, the figure for `CC(C)C(=O)N1CCN(C(=O)CCc2nnc(-c3ccccc3)o2)CC1` is 16.1%.
For the molecule `Cn1cnnc1C1CCCN(C(=O)NCc2ccc3c(c2)OCO3)C1` (stereo not given), the Percent Effect was -5.11%.
For the molecule `CCn1cc(NC(=O)NCC2(N3CCOCC3)CCSC2)cn1` (stereo not given), the Percent Effect was -1.24%.
On to `CS(=O)(=O)NC1CCN(C(=O)NCCNc2ccccn2)CC1`, for which the Percent Effect was found to be 14.7%.
As for `Cc1cccc(-n2ncc(C(=O)N3CCn4c(C)nnc4C3)c2C)c1`, the Percent Effect stood at 12.8%.
Consider `O=C(c1cscn1)N1CCC[C@]2(C[C@H](OCC3CC3)CO2)C1`, for which the Percent Effect was determined as 2.38%.
In the case of `N#Cc1cccnc1NCc1cccnc1N1CCC(C(N)=O)CC1`, the Percent Effect worked out at 3.17%.
For the molecule `c1cnc(NCc2noc3c2CN(CCN2CCCC2)CC3)nc1`, the Percent Effect is -3.46%.
Take `NC(=O)C1CCN(c2nc3nccc(-c4ccccc4)c3c(=O)[nH]2)CC1`: the Percent Effect is 5.49%.
Consider `Cc1cc(NC(=O)NCc2ccccn2)n(C)n1`, for which the Percent Effect is -16.7%.
Turning to `Fc1ccc(CN2CCC(c3nccnc3-n3ccnc3)CC2)cc1`, the Percent Effect was 17.9%.
Turning to `O=C(c1ccc(-n2cccn2)nc1)N1CCCN(c2cccnn2)CC1`, the Percent Effect is -7.18%.
Regarding `CCN(CC)c1ccc(C(=O)NCc2cccnc2-n2cncn2)cn1`, the Percent Effect amounted to 19.1%.
As to `CCCNC(=O)CCNC(=O)Cc1nc(-c2ccco2)oc1C`, the Percent Effect worked out at 8.33%.
On the same count and under the same terms, as for `CN1CCCC(CNC(=O)N2CCN(Cc3ccon3)CC2)C1` (stereo not given), the figure is 5.23%; as for `Cc1nc(C(C)(C)NC(=O)Nc2ccccc2)no1`, 17.2%.
Turning to `CSCc1cccc(S(=O)(=O)NCCCN2CCOCC2)c1`, the Percent Effect was -22.2%.
For the molecule `CN(Cc1ccsc1)C(=O)Nc1cccnc1N1CCCC1`, the Percent Effect was found to be 6.49%.
The same measure, in the same setting: as for `CC(C)n1c(C2CCCN(Cc3ccnn3C)C2)nc2ccccc21` (stereo not given), the figure is 18.1%.
Consider `Cc1cc(CC(=O)N2CCCC2c2nc(C(C)C)no2)on1` (stereo not given), for which the Percent Effect was determined as 5.27%.
As for `COc1cccc(CNc2nc(O)cc(C3CC(=O)N(C)C3)n2)c1` (stereo not given), the Percent Effect was found to be 14.9%.
With `CC(=O)N1CCn2cc(CNC(=O)c3cccn3C)nc2C1`, the Percent Effect was found to be 5.97%.
The same measure, in the same setting: the figure for `O=C1CC(c2ccccc2)C2(CCN(CC3CC3)CC2)N1` (stereo not given) is 0.446%; for `CNC(=O)CSc1nc2c(cnn2Cc2ccc(F)cc2)c(=O)[nH]1` it is 33.3%.
For the molecule `Cc1nc(C(=O)N2CCC(Nc3cccnn3)CC2)cs1`, the Percent Effect was -1.06%.
Regarding `COc1cccc(OCc2cc(C(=O)NC[C@H]3CCCN3)n[nH]2)c1`, the Percent Effect was -6.81%.
As for `Cc1ccc(CN2CCc3ncnc(C4CCOC4)c3CC2)s1` (stereo not given), the Percent Effect came to 18.1%.

In the next test the target is T1, Tyrosyl-tRNA synthetase, putative (Trypanosoma cruzi (strain CL Brener)) (UniProt Q4DSP6).
T1 sequence (whole entry): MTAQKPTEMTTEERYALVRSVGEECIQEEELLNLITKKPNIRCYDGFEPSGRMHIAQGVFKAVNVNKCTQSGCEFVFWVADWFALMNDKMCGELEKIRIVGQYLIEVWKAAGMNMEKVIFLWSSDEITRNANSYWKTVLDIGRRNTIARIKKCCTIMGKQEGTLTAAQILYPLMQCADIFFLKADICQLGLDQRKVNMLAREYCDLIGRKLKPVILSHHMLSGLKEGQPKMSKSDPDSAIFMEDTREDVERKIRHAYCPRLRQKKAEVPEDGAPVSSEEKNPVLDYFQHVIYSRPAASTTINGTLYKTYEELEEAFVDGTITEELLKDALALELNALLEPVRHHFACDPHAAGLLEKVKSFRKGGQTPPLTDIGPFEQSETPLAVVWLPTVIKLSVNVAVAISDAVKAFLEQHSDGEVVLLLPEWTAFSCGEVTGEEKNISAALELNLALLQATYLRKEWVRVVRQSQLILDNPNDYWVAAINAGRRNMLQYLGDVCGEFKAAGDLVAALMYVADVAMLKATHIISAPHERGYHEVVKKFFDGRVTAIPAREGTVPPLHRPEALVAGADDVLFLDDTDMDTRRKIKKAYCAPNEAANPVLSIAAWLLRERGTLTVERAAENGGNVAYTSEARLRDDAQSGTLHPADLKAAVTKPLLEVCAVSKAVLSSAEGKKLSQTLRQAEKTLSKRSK
Kind of test: Trypanosoma cruzi tyrosyl tRNA synthetase (TcYRS) _High Tyrosine SOP. It counts as functional. More on the design: scale not given: in the data most compounds retested in dose-response had high values. To be noted: 30 µM.
In the case of `COc1cccc(CN2CCCC(Nc3cccc(F)c3)C2)c1O` (stereo not given), the Percent Effect was 3.23%.
In the case of `CS(=O)(=O)Cc1ccc(CNC(=O)c2cccnc2O)cc1`, the Percent Effect is 3.12%.
In the case of `N#Cc1ccnc(N2CCN(CC(O)c3cccc(F)c3)CC2)c1` (stereo not given), the Percent Effect amounted to 5.38%.
For `CN1C(=O)C[C@@H]2[C@@H]1CCN2S(=O)(=O)Cc1ccccc1`, the Percent Effect is 3.12%.
The same measure, in the same setting: the figure for `Cn1ncc2c1C(COCC1CC1)CN(Cc1ccc(F)cc1)C2` (stereo not given) is 2.16%; for `CCC1=N[C@@]2(CC[C@@H]3CN(C(=O)NCC(C)C)C[C@@H]32)C(=O)N1CC(C)C` it is 8.33%.
In the case of `CC(O)CN1CCN(C(=O)c2cnn(-c3ccccc3F)c2)CC1` (stereo not given), the Percent Effect was -0.546%.
As to `O=C(CCc1nccs1)N1CCN(c2ccc(Br)cn2)CC1`, the Percent Effect came out at 2.86%.
On to `Cc1cc(CN2CC[C@H]3C(=O)N(c4ccccc4)CCO[C@H]3C2)no1`, for which the Percent Effect came out at 2.13%.
Turning to `Cn1cc(-c2csc(N3CCN(C(=O)OC(C)(C)C)CC3)n2)cn1`, the Percent Effect worked out at 10.5%.
With `Cc1noc(C(C)C)c1C(=O)NCc1cccc(N(C)C)c1`, the Percent Effect worked out at 4.85%.
On to `Cc1ccc(N2CCCc3sc(C(=O)NCc4cccnc4)nc32)nn1`, for which the Percent Effect was found to be 1.04%.
Still for that read-out and setting: as for `Cc1nc2ccccc2nc1CN1CCCC1Cn1cncn1` (stereo not given), the figure is 16.2%.
For the molecule `CC(C)C(=O)N1CCN(C(=O)CCc2nnc(-c3ccccc3)o2)CC1`, the Percent Effect came to 3.45%.
On to `Cn1cnnc1C1CCCN(C(=O)NCc2ccc3c(c2)OCO3)C1` (stereo not given), for which the Percent Effect was determined as 9.52%.
On to `CCn1cc(NC(=O)NCC2(N3CCOCC3)CCSC2)cn1` (stereo not given), for which the Percent Effect was 6.88%.
For the molecule `CS(=O)(=O)NC1CCN(C(=O)NCCNc2ccccn2)CC1`, the Percent Effect was -0.99%.
Regarding `Cc1cccc(-n2ncc(C(=O)N3CCn4c(C)nnc4C3)c2C)c1`, the Percent Effect is -0.493%.
The same measure, in the same setting: as for `O=C(c1cscn1)N1CCC[C@]2(C[C@H](OCC3CC3)CO2)C1`, the figure is 4.25%.
On the same count and under the same terms, as for `N#Cc1cccnc1NCc1cccnc1N1CCC(C(N)=O)CC1`, the figure is 3.23%; as for `c1cnc(NCc2noc3c2CN(CCN2CCCC2)CC3)nc1`, 6.25%; as for `NC(=O)C1CCN(c2nc3nccc(-c4ccccc4)c3c(=O)[nH]2)CC1`, 1.04%.
In the case of `Cc1cc(NC(=O)NCc2ccccn2)n(C)n1`, the Percent Effect came to 2.08%.
In the case of `Fc1ccc(CN2CCC(c3nccnc3-n3ccnc3)CC2)cc1`, the Percent Effect came out at 3.23%.
As to `O=C(c1ccc(-n2cccn2)nc1)N1CCCN(c2cccnn2)CC1`, the Percent Effect was -0.952%.
Turning to `CCN(CC)c1ccc(C(=O)NCc2cccnc2-n2cncn2)cn1`, the Percent Effect was 2.15%.
For `CCCNC(=O)CCNC(=O)Cc1nc(-c2ccco2)oc1C`, the Percent Effect came to 3.83%.
On the same count and under the same terms, as for `CN1CCCC(CNC(=O)N2CCN(Cc3ccon3)CC2)C1` (stereo not given), the figure is 4.92%; as for `Cc1nc(C(C)(C)NC(=O)Nc2ccccc2)no1`, -2.15%; as for `CSCc1cccc(S(=O)(=O)NCCCN2CCOCC2)c1`, 4.3%.
Regarding `CN(Cc1ccsc1)C(=O)Nc1cccnc1N1CCCC1`, the Percent Effect is -1.48%.
`CC(C)n1c(C2CCCN(Cc3ccnn3C)C2)nc2ccccc21` (stereo not given): the Percent Effect was 2.13%.
For `Cc1cc(CC(=O)N2CCCC2c2nc(C(C)C)no2)on1` (stereo not given), the Percent Effect amounted to 6.32%.
As to `COc1cccc(CNc2nc(O)cc(C3CC(=O)N(C)C3)n2)c1` (stereo not given), the Percent Effect was found to be 5.38%.
On to `CC(=O)N1CCn2cc(CNC(=O)c3cccn3C)nc2C1`, for which the Percent Effect was 3.19%.
As for `O=C1CC(c2ccccc2)C2(CCN(CC3CC3)CC2)N1` (stereo not given), the Percent Effect is 5.21%.
`CNC(=O)CSc1nc2c(cnn2Cc2ccc(F)cc2)c(=O)[nH]1`: the Percent Effect came out at 0%.
As for `Cc1nc(C(=O)N2CCC(Nc3cccnn3)CC2)cs1`, the Percent Effect was determined as 1.91%.
On to `COc1cccc(OCc2cc(C(=O)NC[C@H]3CCCN3)n[nH]2)c1`, for which the Percent Effect worked out at 1.05%.
As to `Cc1ccc(CN2CCc3ncnc(C4CCOC4)c3CC2)s1` (stereo not given), the Percent Effect was 5.21%.
